# From article PMC7862700, “An all-to-all approach to the identification of sequence-specific readers for epigenetic DNA modifications on cytosine”
# How the values were obtained:
# Experiment in all cases: DAPPL (digital affinity profiling via proximity ligation, sequencing); 10 mM Tris-HCl pH 7.5, 50 mM NaCl, 1 mM DTT, 4% glycerol, room temperature, 30 min; GST-TFs on glutathione beads, 16-mer random dsDNA library, 0.1% formaldehyde crosslink after washing; high values mean tight binding
# [1] = molecular target: T1, FEV (Homo sapiens, UniProt Q99581 1-238); settings: protein: recombinant; tags: N-terminal GST; dsDNA, one strand shown
# T1 sequence: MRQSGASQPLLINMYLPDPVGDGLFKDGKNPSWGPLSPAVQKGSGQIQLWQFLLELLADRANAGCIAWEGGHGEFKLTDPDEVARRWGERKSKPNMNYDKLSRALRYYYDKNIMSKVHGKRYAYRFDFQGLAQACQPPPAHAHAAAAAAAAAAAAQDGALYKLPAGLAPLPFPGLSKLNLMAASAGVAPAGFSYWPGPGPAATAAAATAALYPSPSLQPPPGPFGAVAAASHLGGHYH
# Procedure, shortened: (§1)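 GST fusions of human transcription factors were expressed in yeast and captured with glutathione beads. Once given DNA barcodes and pooled alongside a tag-only sample, they were incubated for 30 min at room temperature with 200 nmole of a random double-stranded 16-mer DNA library in Tris/NaCl/DTT/glycerol buffer, then washed, crosslinked (0.1% formaldehyde), proximity-ligated, PCR-amplified and sequenced on an Illumina NextSeq500. The binding signal of each hexamer is its read frequency for a factor divided by its frequency for the tag-only sample.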
# [2] = molecular target: ETV5 (Homo sapiens, UniProt P41161 1-510); settings: protein: recombinant; tags: N-terminal GST; dsDNA, one strand shown
# Procedure, shortened: as §1
# [3] = molecular target: HSF1 (Homo sapiens, UniProt Q00613 1-529); settings: protein: recombinant; tags: N-terminal GST; chain copies: 3; dsDNA, one strand shown
# Procedure, shortened: as §1
# [4] = molecular target: T2, SPIC (Homo sapiens, UniProt Q8N5J4 1-248); settings: protein: recombinant; tags: N-terminal GST; dsDNA, one strand shown
# T2 sequence: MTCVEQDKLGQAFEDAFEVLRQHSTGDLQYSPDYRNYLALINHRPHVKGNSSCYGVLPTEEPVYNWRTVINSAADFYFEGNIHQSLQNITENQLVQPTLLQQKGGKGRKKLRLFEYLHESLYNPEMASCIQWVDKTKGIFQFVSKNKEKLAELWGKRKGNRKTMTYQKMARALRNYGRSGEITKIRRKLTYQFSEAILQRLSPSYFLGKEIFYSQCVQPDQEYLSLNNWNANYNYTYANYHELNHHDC
# Procedure, shortened: as §1
# [5] = molecular target: ELF4 (Homo sapiens, UniProt Q99607 1-663); settings: protein: recombinant; tags: N-terminal GST; dsDNA, one strand shown
# Procedure, shortened: as §1
# [6] = molecular target: T3, ELK4 (Homo sapiens, UniProt P28324-2 1-405); settings: protein: recombinant; tags: N-terminal GST; dsDNA, one strand shown
# T3 sequence: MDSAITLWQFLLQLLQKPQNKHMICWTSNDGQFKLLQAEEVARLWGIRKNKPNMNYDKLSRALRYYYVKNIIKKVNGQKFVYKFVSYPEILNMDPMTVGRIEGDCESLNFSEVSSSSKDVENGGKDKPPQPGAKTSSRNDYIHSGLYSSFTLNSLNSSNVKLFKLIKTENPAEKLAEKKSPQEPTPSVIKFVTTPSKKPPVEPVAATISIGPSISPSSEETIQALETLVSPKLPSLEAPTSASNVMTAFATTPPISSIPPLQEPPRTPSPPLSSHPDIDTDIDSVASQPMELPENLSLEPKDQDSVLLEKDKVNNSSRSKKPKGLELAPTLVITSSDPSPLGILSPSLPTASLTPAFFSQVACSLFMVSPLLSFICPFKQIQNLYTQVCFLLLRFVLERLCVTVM
# Procedure, shortened: as §1
# [7] = molecular target: T4, ETV2 (Homo sapiens, UniProt O00321 1-342); settings: protein: recombinant; tags: N-terminal GST; dsDNA, one strand shown
# T4 sequence: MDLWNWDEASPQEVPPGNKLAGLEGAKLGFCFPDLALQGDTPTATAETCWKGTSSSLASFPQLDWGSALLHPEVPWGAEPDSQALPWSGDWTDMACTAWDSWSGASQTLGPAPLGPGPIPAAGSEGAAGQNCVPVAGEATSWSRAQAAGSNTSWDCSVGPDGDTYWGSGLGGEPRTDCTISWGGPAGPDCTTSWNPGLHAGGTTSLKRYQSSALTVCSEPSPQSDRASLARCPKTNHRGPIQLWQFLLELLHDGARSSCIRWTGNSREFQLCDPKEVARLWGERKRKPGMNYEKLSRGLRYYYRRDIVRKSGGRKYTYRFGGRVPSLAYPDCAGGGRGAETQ
# Procedure, shortened: as §1
# [8] = molecular target: T5, ELF3 (Homo sapiens, UniProt P78545 1-371); settings: protein: recombinant; tags: N-terminal GST; dsDNA, one strand shown
# T5 sequence: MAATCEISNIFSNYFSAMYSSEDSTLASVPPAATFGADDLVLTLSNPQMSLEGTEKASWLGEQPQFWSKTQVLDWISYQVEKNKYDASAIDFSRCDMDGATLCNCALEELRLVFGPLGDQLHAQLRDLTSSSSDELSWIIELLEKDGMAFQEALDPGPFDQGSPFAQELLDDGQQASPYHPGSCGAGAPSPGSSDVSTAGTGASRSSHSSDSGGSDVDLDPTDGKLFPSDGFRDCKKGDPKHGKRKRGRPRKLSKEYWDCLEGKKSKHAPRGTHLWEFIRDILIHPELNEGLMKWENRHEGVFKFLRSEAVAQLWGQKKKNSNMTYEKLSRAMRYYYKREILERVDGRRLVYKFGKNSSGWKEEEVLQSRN
# Procedure, shortened: as §1
# [9] = molecular target: CRX (Homo sapiens, UniProt O43186 1-299); settings: protein: recombinant; tags: N-terminal GST; dsDNA, one strand shown
# Procedure, shortened: as §1
# [10] = molecular target: ETV1 (Homo sapiens, UniProt P50549 1-477); settings: protein: recombinant; tags: N-terminal GST; dsDNA, one strand shown
# Procedure, shortened: as §1
# Sequence of HSF1 (Q00613 whole entry): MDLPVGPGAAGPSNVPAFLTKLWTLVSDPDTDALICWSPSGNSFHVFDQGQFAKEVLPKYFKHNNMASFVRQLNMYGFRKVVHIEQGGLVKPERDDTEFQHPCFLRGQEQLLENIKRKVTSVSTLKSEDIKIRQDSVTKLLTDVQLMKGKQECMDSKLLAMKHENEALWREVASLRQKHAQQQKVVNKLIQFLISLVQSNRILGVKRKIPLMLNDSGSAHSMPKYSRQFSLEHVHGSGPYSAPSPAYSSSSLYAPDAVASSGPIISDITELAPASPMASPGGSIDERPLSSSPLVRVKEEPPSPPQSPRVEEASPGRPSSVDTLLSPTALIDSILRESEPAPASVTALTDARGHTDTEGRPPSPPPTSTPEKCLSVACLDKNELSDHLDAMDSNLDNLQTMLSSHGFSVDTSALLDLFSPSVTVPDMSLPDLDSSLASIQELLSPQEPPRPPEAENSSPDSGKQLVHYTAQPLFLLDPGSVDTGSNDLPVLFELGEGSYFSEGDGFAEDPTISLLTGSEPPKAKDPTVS
# Sequence of ELF4 (Q99607 whole entry): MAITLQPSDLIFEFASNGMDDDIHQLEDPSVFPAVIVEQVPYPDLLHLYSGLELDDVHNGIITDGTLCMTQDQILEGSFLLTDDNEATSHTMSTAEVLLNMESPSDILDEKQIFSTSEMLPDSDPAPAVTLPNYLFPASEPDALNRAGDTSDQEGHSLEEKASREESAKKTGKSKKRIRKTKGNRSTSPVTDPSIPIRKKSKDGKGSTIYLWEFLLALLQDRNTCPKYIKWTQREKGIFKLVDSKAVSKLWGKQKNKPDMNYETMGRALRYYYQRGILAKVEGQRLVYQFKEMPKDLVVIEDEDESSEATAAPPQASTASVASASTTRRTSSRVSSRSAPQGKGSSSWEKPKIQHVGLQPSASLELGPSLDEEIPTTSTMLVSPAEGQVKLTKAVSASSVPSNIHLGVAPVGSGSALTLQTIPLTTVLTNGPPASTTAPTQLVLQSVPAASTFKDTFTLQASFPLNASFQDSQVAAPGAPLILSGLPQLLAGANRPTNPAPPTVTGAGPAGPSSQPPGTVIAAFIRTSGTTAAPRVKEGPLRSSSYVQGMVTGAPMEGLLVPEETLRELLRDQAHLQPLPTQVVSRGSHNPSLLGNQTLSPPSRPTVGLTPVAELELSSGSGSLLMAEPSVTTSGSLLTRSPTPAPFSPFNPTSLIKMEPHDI
# Sequence of CRX (O43186 whole entry): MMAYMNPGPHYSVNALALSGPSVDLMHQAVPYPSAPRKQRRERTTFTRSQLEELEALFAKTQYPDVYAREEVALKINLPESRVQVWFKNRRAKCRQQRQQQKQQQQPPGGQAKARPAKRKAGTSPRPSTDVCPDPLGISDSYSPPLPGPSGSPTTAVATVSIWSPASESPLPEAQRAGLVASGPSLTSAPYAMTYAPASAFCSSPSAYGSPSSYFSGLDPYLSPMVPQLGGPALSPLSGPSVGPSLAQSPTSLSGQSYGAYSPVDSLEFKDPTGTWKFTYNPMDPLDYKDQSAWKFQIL
# Sequence of ETV1 (P50549 whole entry): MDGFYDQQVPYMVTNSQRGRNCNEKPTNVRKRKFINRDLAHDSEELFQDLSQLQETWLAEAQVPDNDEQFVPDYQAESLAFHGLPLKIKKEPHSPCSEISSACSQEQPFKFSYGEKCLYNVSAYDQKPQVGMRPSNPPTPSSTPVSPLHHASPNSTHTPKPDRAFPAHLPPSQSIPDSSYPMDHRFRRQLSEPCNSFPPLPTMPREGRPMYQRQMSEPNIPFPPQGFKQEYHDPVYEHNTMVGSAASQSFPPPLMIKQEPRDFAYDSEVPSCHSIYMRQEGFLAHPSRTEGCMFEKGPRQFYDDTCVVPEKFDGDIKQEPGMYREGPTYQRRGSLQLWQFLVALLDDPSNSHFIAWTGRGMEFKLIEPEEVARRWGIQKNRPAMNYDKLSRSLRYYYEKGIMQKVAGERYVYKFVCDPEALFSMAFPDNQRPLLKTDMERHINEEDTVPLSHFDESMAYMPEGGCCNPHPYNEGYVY
# Sequence of ETV5 (P41161 whole entry): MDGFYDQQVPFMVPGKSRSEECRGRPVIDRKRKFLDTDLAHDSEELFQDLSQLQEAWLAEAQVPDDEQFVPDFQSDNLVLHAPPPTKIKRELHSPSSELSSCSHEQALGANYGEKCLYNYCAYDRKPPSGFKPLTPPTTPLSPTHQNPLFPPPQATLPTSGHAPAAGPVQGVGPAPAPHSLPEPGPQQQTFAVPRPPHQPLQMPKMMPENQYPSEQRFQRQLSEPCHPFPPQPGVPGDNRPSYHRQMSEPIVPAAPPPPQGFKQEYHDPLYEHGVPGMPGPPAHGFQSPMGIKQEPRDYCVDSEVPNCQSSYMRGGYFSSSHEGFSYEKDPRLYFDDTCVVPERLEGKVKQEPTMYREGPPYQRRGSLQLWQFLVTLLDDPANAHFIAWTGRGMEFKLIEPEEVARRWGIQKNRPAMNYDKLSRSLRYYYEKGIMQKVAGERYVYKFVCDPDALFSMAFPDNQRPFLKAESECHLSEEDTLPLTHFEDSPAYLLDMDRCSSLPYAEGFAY
sequence,measurement,setting,value
CTCCAC,binding signal,[1],"1.42 fold enrichment (6-mer frequency, TF over GST control)"
same,binding signal,[2],"1.42 fold enrichment (6-mer frequency, TF over GST control)"
same,binding signal,[3],"1.26 fold enrichment (6-mer frequency, TF over GST control)"
same,binding signal,[4],"1.17 fold enrichment (6-mer frequency, TF over GST control)"
same,binding signal,[5],"1.4 fold enrichment (6-mer frequency, TF over GST control)"
same,binding signal,[6],"1.46 fold enrichment (6-mer frequency, TF over GST control)"
same,binding signal,[7],"1.3 fold enrichment (6-mer frequency, TF over GST control)"
same,binding signal,[8],"1.27 fold enrichment (6-mer frequency, TF over GST control)"
same,binding signal,[9],"1.17 fold enrichment (6-mer frequency, TF over GST control)"
same,binding signal,[10],"1.25 fold enrichment (6-mer frequency, TF over GST control)"
